High-throughput results as filed in PubChem BioAssay.
Shown are actives, neighbours in structure and some others; about 7.6% of the full set was active somewhere.
NS3h inh CB: hepatitis C NS3 helicase inhibition, primary screen. AID 687043. 1.6% of 16,000 active. inhibition, % at 100 µM. NS3h Cy5-dT15 DNA binding, fluorescence polarization;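 active = inhibition above the average over every tested compound plus 3 SD, cut at about 40% in these data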
Cy5 interf NS3h: counter-screen for HCV NS3 helicase inhibitors: fluorescence interference. Cy5-dT15 DNA with NS3h; actives lie on both sides; signal over control mean, under 1 quenches. fluorescence interference ratio at 100 µM. AID 720488. 6% of 16,000 active;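 active = compound fluorescence over control fluorescence at most 0.8, a quencher, or at least a set upper limit, an enhancer; inactive = ratio between 0.8 and the set upper limit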
NS3h confirm: hepatitis C NS3 helicase inhibition, confirmation; shares compounds with NS3h inh CB; inhibition, % at 100 µM; NS3h binding to Cy5-dT15 DNA, fluorescence polarization; 20% of 240 active;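 active = percent inhibition of 50% or more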
SSB FP counter: E. coli SSB-DNA binding inhibition, NS3h counter-screen | 40% of 240 active | shares compounds with NS3h inh CB | inhibition, % at 100 µM | AID 720486 | E. coli SSB binding Cy5-dT15, fluorescence polarization;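 active = inhibition of at least 50%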;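 note: displacers lower Cy5 polarization so higher inhibition means more SSB displaced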
Target sequence (P0AGE0 whole entry, looked up): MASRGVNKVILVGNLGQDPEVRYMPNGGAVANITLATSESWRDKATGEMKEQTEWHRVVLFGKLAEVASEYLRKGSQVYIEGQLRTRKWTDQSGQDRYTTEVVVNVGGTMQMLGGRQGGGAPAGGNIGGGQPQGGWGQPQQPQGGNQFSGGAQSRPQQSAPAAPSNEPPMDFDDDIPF
Cy5 SSB interf: counter-screen for HCV NS3 helicase inhibitors: fluorescence interference; shares compounds with NS3h inh CB; Cy5-dT15/E. coli SSB fluorescence interference; actives lie on both sides; fluorescence interference ratio at 100 µM; 8% of 240 active; AID 720487;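 active = fluorescence interference ratio at or above 1.2, signal boosting, or at or below 0.8, signal quenching; inactive = ratio between 0.8 and 1.2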;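 note: ratio of compound well signal to mean negative control signal so 1 means no effect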
Cy5 fluor confirm: Cy5 fluorescence interference, confirmation counter-screen | shares compounds with NS3h inh CB | Cy5-dT15 DNA/NS3h fluorescence interference counterscreen | fluorescence interference ratio at 100 µM, hits read low | 44% of 240 active | AID 720489;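 active = fluorescence interference ratio at or below 0.8 quencher or at or above a set limitenhancer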;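 note: ratio of compound fluorescence to mean of negative controls so 1 means no interference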
* marks the source's active call; other numbers are inactive results; / = no result given.

SMILES | NS3h inh CB | Cy5 interf NS3h | NS3h confirm | SSB FP counter | Cy5 SSB interf | Cy5 fluor confirm
O=C(Nc1ccc(Cl)c(Cl)c1)c1nn2c(c1Br)NC(c1cccs1)CC2C(F)(F)F (stereo unspecified) | 12 | 1 | / | / | / | /
O=Cc1ccc(OCc2ccc([N+](=O)[O-])cc2)cc1 | 49* | 0.59* | 27 | 19 | 0.92 | 0.7*
O=C1NC(=S)NC(=O)C1=Cc1ccc(OCc2ccccc2Cl)cc1 | 48* | 0.89 | 1 | 61* | 0.92 | 0.75*
COc1ccc(N(CC(=O)Nc2cc(Cl)cc(Cl)c2)S(=O)(=O)c2ccccc2)cc1 | -1 | 1 | / | / | / | /
Cc1cccc(NC(=O)C(=O)NCCc2ccc(Cl)cc2)c1 | -2 | 0.99 | / | / | / | /
O=C(Nc1ccccc1O)c1ccc2c(c1)C(=O)N(c1cccc(C(=O)c3ccccc3)c1)C2=O | 0 | 1 | / | / | / | /
O=C(NCCCN1CCOCC1)c1nn2c(c1Br)NC(c1cccs1)CC2C(F)(F)F (stereo unspecified) | 12 | 0.71* | / | / | / | /
O=c1[nH]c(Nc2nc3ccccc3o2)nc(O)c1Cc1ccccc1 | 15 | 1.1 | / | / | / | /
O=C1NC(=S)NC(=O)C1=Cc1ccccc1OCc1ccccc1Cl | 27 | 0.97 | / | / | / | /
COc1ccc(C2CC(c3ccc(C)cc3)=NN2C(C)=O)cc1OC (stereo unspecified) | 3 | 1 | / | / | / | /
Oc1ccc(Br)cc1CN1CCN(Cc2cccc3ccccc23)CC1 | -8 | 0.93 | / | / | / | /
O=C(NCc1ccccc1)c1nn2c(c1Br)NC(c1cccs1)CC2C(F)(F)F (stereo unspecified) | 10 | 0.99 | / | / | / | /
CCc1c(C#N)c(N)nc(SCC(=O)c2ccc(-c3ccccc3)cc2)c1C#N | 3 | 1 | / | / | / | /
O=C1C(Cl)=CC(=NS(=O)(=O)c2ccc(Cl)cc2)C(Cl)=C1Cl | 85* | 0.98 | 55* | 81* | 0.77* | 0.82
Cc1ccccc1-c1cc2nc(C)c(Cl)c(=O)n2[nH]1 | -1 | 1 | / | / | / | /
C=CCNC(=O)C(=O)NCCc1ccc(F)cc1 | 5 | 0.97 | / | / | / | /
Cc1c(Cl)c([N+](=O)[O-])nn1CC(=O)N1CCCC1 | -3 | 1 | / | / | / | /
O=C1N=c2ccccc2=C1N=Nc1nc(O)c(-c2c(O)[nH]c3ccccc23)s1 | 124* | 0.4* | 14 | 32 | 0.76* | 0.73*
C=CCN1C(=O)/C(=C2\SC(=S)N(Cc3ccco3)C2=O)c2ccccc21 | 17 | 0.98 | / | / | / | /
CC(=O)COc1ccc2c(oc(=O)c3ccccc32)c1C | 30 | 1 | 9 | 4 | 0.97 | 0.71*
COC(=O)c1cccc(N2C(=O)C=CC2=O)c1 | 46* | 0.95 | 36 | -2 | 0.98 | 0.73*
Cc1ccc(-c2noc(-c3ccc(I)cc3)n2)cc1 | 4 | 1.1 | / | / | / | /
CC(=O)c1ccc(N2CCN(C3CC(=O)N(c4ccc(C)cc4)C3=O)CC2)cc1 (stereo unspecified) | 5 | 1 | / | / | / | /
COc1ccc(N(CC(=O)Nc2cccc3ccccc23)S(C)(=O)=O)cc1Cl | 11 | 0.99 | / | / | / | /
Cc1ccc(N2C(=O)c3ccccc3NC2c2cccc(F)c2)cc1 (stereo unspecified) | 30 | 1.1 | 10 | 8 | 0.97 | 0.72*
SMILES | NS3h inh CB | Cy5 interf NS3h | NS3h confirm | SSB FP counter | Cy5 SSB interf | Cy5 fluor confirm
CCCOc1c(Br)cc(C2C3=C(CC(C)(C)CC3=O)OC3=C2C(=O)CC(C)(C)C3)cc1OC | 17 | 0.97 | / | / | / | /
O=C(Nc1cc(Cl)ccc1O)c1cnn2c1NC(c1ccc(Br)cc1)CC2C(F)(F)F (stereo unspecified) | 10 | 0.99 | / | / | / | /
COc1ccc(-n2c(C)cc(/C=C(\C#N)C(=O)Nc3ccc(F)cc3)c2C)cc1 | -3 | 1 | / | / | / | /
Cc1cccc(N2C(=O)NC(=O)/C(=C\c3ccc(O)c(Cl)c3)C2=O)c1 | 65* | 1 | 18 | 28 | 0.96 | 0.96
O=C1S/C(=C\c2cccs2)C(=O)N1c1cccc(Cl)c1 | 16 | 1 | / | / | / | /
CCc1nc(C)ccc1OC(=O)C1C2CC3CC(C2)CC1C3 (stereo unspecified) | 2 | 0.96 | / | / | / | /
CCOP(=O)(OCC)C(OC(N)=O)c1ccc([N+](=O)[O-])cc1 (stereo unspecified) | 0 | 0.95 | / | / | / | /
Cc1cccc(C2=N/C(=C/c3ccc([N+](=O)[O-])cc3)C(=O)N2c2ccc(O)cc2)c1 | 15 | 0.97 | / | / | / | /
COc1ccc(-c2cc(C(F)(F)F)n3nc(C(=O)Nc4ccccc4C(F)(F)F)cc3n2)cc1 | 4 | 1.1 | / | / | / | /
CN(C)c1ccc(NC(=O)c2ccccc2Cl)cc1 | 10 | 1.1 | / | / | / | /
CCCC(=O)Nc1ccc(NC(=O)c2ccc(OC)c(Br)c2)cc1 | 1 | 1.1 | / | / | / | /
CCOC(=O)c1ccc(N2NC(=O)/C(=C/c3cccc(OC)c3O)C2=O)cc1 | -2 | 0.85 | / | / | / | /
CC1=C/C(=N/N=C2\NC(=O)C(CC(=O)Nc3ccc(C(=O)O)cc3)S2)CC(C)(C)C1 (stereo unspecified) | 89* | 1.1 | 62* | 95* | 0.89 | 0.75*
COc1ccc(N2C(=O)C3C4C=CC(C5CC45)C3C2=O)c([N+](=O)[O-])c1 (stereo unspecified) | 6 | 0.98 | / | / | / | /
O=C(NOC(=O)c1cccc(I)c1)c1ccc(Cl)cc1 | 8 | 0.91 | / | / | / | /
COc1ccc(C(=O)NCCNc2ccc([N+](=O)[O-])cc2)cc1OC | 40 | 1.1 | 13 | 8 | 0.94 | 0.72*
Cc1ccc(-c2nnc(SCC(=O)Nc3ccc(F)cc3)o2)cc1 | 62* | 0.87 | 40 | 32 | 1 | 0.85
O=C1N=c2ccc([N+](=O)[O-])cc2=C1c1sc(NS(=O)(=O)c2ccccc2)nc1O | 41* | 1 | 15 | 101* | 0.87 | 0.75*
O=C(Nc1ccccc1)C(=O)Nc1ccc(F)cc1 | 8 | 0.96 | / | / | / | /
CCNC(=S)NCCc1ccc(S(N)(=O)=O)cc1 | 0 | 1 | / | / | / | /
COc1cc(/C=C2/SC(=S)NC2=O)ccc1OC(=O)c1ccccc1Br | 42* | 1.1 | 8 | 2 | 1 | 0.78*
COc1cc2c(cc1NC(=O)CCC1CCCC1)oc1ccccc12 | -5 | 1.1 | / | / | / | /
Cc1ccc(OC(=O)C23CC4CC(CC(C4)C2)C3)c(C)n1 | -2 | 0.83 | / | / | / | /
CC(C)C(=O)Nc1ccc(Br)cc1C(=O)O | -2 | 0.97 | / | / | / | /
CCOc1ccc(/C=N/NC(=O)c2cncc(Br)c2)cc1 | 58* | 0.8* | 2 | 5 | 0.96 | 0.95
SMILES | NS3h inh CB | Cy5 interf NS3h | NS3h confirm | SSB FP counter | Cy5 SSB interf | Cy5 fluor confirm
O=C1NC(=Nc2ccc(O)cc2)S/C1=C\c1ccccc1 | 46* | 1.2 | 12 | 11 | 0.94 | 0.98
CCOc1cccc2c1NC(C)(C)c1sn(-c3ccc(C)cc3)c(=S)c1-2 | 20 | 1 | / | / | / | /
Cc1ccc2c(c1)C1C=CCC1C(C(=O)O)N2 (stereo unspecified) | 94* | 1.2* | 75* | 106* | 1.4* | 0.92
CCOC(=O)c1[nH]c(=O)[nH]c1CSc1ccccn1 | 44* | 1 | 1 | 14 | 0.93 | 0.9
Cc1ccc(S(=O)(=O)C(CC(=O)c2ccccc2)c2cccs2)cc1 (stereo unspecified) | 6 | 0.9 | / | / | / | /
O=C(O)C1Nc2c(Cl)cc(Cl)cc2C2C=CCC12 (stereo unspecified) | 97* | 0.87 | 57* | 104* | 0.9 | 0.75*
